A selection: hits, their analogues and other compounds. The true share with any hit is near 4.1%.
hcDAF-12 act: H. contortus DAF-12 nuclear receptor activators, primary screen, cell-based, luminescence, HEK293, lit1-tk-luc reporter. HEK293 hcDAF-12 lit1-tk-luc reporter; 0% DMSO, 100% Δ7-dafachronic acid. activation, % at 6.8 µM. actives 1.4% (n = 370,000);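 active = activation above the mean of all tested compounds plus 3 SD, cut at about 5.5% in these data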
DAX1 inh-1: DAX1 (NR0B1) inhibitors, primary screen, cell-based, HEK293, Gal4-DAX1, luciferase luminescence. Nuclear receptor subfamily 0 group B member 1 (Homo sapiens), P51843. HEK293 Gal4-DAX1 luciferase reporter. inhibition, % at 6.75 µM. actives 0.99% (n = 340,000);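 active = inhibition above the mean over all tested compounds plus 3 SD, cut at about 4.2% in these data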;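 also: inhibition shows as a rise in luminescence from relieved DAX1 repression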
Target sequence (P51843 207-470 limits assumed): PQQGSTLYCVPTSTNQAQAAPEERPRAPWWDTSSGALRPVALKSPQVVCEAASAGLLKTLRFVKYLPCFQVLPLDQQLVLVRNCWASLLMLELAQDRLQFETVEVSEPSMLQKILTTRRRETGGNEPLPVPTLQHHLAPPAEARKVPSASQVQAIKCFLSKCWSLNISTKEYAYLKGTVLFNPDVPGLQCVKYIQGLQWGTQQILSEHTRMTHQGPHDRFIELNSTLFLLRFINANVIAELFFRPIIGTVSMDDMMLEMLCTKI
ssDAF12 agonist: S. stercoralis DAF-12 nuclear receptor activators, primary screen, cell-based, luminescence, HEK293, GRIP1 co-expression, lit1-tk-luc; Nuclear hormone receptor DAF-12 (Strongyloides stercoralis); HEK293 ssDAF-12/GRIP1 lit1-tk-luc reporter; % of 3 µM dafachronic acid response; activation, % at 6.8 µM; actives 1% (n = 370,000); AID 652126, 2013;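 active = activation above the mean over all tested compounds plus 3 SD, cut at about 0.9% in these data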
hgDAF-12 ag: H. glycines DAF-12 receptor agonists, primary screen, cell-based, luminescence, HEK293, GAL4 fusion, UAS-luciferase; Nuclear hormone receptor DAF-12 (Heterodera glycines), GAL4 fusion; HEK293 GAL4-hgDAF12 UAS-luciferase reporter, agonist luminescence; normalized to butyrate control; activation, % at 6.8 µM; actives 1.8% (n = 370,000);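 active = activation above a cutoff set at the mean of all screened compounds plus 3 SD, cut at about 10% in these data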
DAX1 inh-2: DAX1 (NR0B1) inhibitors on StAR promoter, primary screen, cell-based, luminescence, SF-1 (NR5A1), full-length DAX-1; actives 1.1% (n = 370,000); inhibition, % at 6.8 µM; HEK293T StAR-luciferase reporter, SF-1/DAX-1 repression relief; AID 652010, 2013;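 active = inhibition above the mean over all tested compounds plus 3 SD, cut at about 3.6% in these data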;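 also: higher inhibition means more luminescence from relief of DAX-1 repression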
Of the large screens only hits and unclear results are named; the others gave an inactive call.

CCN(Cc1ccccc1)S(=O)(=O)c1ccc(F)cc1	none
CC(C)OCCCNc1ncnc2c1cnn2-c1ccccc1	hgDAF-12 ag 12
O=C(N/N=C1\CCc2ccccc21)c1ccccc1O	hcDAF-12 act 6.1, DAX1 inh-2 4.4
O=P(Cc1ccncc1)(c1ccccc1)c1ccccc1	DAX1 inh-1 5.9
COC(=O)CNC(=O)COC(=O)/C=C/c1ccccc1[N+](=O)[O-]	ssDAF12 agonist 2.0
O=C(NC(=S)Nc1ccc(N2CCCCC2)cc1)c1cccs1	hgDAF-12 ag 12
O=C(COC(=O)CCSc1ccccc1)NCc1ccccc1Cl	none
CS(=O)(=O)N1CCC(C(=O)Nc2ccc3c(c2)OCO3)CC1	none
Cc1ccsc1/C=N/Nc1ncnc2nc[nH]c12	DAX1 inh-1 4.6
O=C(CSc1nnc(-c2ccccc2)n1-c1ccccc1)NN=Cc1ccc(-c2ccccc2)cc1	none (no result: DAX1 inh-1)
CCCCCCn1c(Br)nc2c1c(=O)n(C)c(=O)n2C	ssDAF12 agonist 1.0
O=C(NC(=S)NNS(=O)(=O)c1ccccc1)c1cccnc1	ssDAF12 agonist 1.1
COc1ccccc1OCc1cc(C(=O)N2CCN(C)C(c3ccccc3)C2)no1 (stereo not drawn)	DAX1 inh-2 4.2
c1ccc(CCNc2ncnc3c2cnn3-c2ccccc2)cc1	hgDAF-12 ag 12, DAX1 inh-2 3.7
O=C(CNC(=O)c1sc2ccccc2c1Cl)NCc1ccc(F)cc1	none
Cc1cc(C(=O)N(C)CC2CCCN(CCc3ccc(F)cc3)C2)c(C)o1 (stereo not drawn)	none
CS(=O)(=O)Nc1ccc(-c2cnc3cccnn23)cc1	hgDAF-12 ag 11.5 (no result: DAX1 inh-1)
Clc1cccc(Cc2c(-c3cccc(Cl)c3)nc3c4ccccc4ccn23)c1	ssDAF12 agonist 1.1 (no result: DAX1 inh-1)
O=C(Nc1ccccc1)Nc1c(-c2ccccc2)nc2ncccn12	none (no result: DAX1 inh-1)
O=C(NP(=O)(N1CCOCC1)N1CCOCC1)C1=C(N2CCOCC2)/C(=C\c2ccccc2)CC1	none
Cc1ccccc1-n1ncc(C(C)NC(=O)c2ccccc2)c1C (stereo not drawn)	none
O=C(CCn1nnc(-c2cccs2)n1)N1CCCC1	none (no result: DAX1 inh-1)
CCC(C)OC(=O)c1[nH]c2c(c1C)C(=O)CC(c1ccc(N(C)C)cc1)C2 (stereo not drawn)	hgDAF-12 ag 11.3
O=C(CSc1nc2ccccc2c(=O)n1NC(=O)c1ccccc1)c1ccccc1	ssDAF12 agonist 1.2, hgDAF-12 ag 12
COc1ccc2ccn(S(=O)(=O)c3ccccc3)c2c1	none
C=CCN1C(=O)[C@@H](CC(=O)NCc2cccs2)[C@]2(C(=O)OCC)CCCCC/C=C/12	none (no result: DAX1 inh-1)
Cc1ccc2nc(-c3ccccc3)c(CN3CCOCC3)n2c1	hgDAF-12 ag 11
CCCCNC(=O)NCCCN1CCN(c2ccc(F)cc2)CC1	none (no result: DAX1 inh-1)
O=C(NCC1CCCCC1)c1ccc2nc([C@@H]3O[C@H](CO)[C@@H](O)[C@H]3O)[nH]c2c1	none (no result: DAX1 inh-1)
N/C(=N\OC(=O)c1ccccc1[N+](=O)[O-])c1cccnc1	none
CCOC(=O)c1sc(-c2ccc(Br)cc2)cc1N	hgDAF-12 ag 10.7
CNCC(=O)N1CCN(c2ncc(C(F)(F)F)cc2Cl)CC1	none
CCOC(=O)N1CCC(N2CC34C=CC(O3)C(C(=O)Nc3ccc(C)cc3)C4C2=O)CC1 (stereo not drawn)	DAX1 inh-1 4.5
O=C(COc1cccnc1[N+](=O)[O-])c1c[nH]c2ccccc12	hcDAF-12 act 5.9
CCOc1ccc(NC(=O)CNc2cccc(S(=O)(=O)N3CCCCCC3)c2)cc1OCC	none
Clc1ccc(-c2nc3c4ccccc4ccn3c2Cc2ccccc2)cc1	none
O=C1OC(c2ccccc2)=C/C1=C/N1CCOCC1	none
O=C(CSc1ccccc1F)Nc1ccc2c(c1)OCO2	hgDAF-12 ag 10.5
C=CCC(=O)NC(C)c1cnn(-c2ccccc2C)c1C (stereo not drawn)	ssDAF12 agonist 1.0

Source: PubChem (The Scripps Research Institute Molecular Screening Center)
